Test [1] is described as follows: AP1 Signaling Pathway (AID 357; active = well fitted curve in either direction with a large enough effect, not every such curve was filed as active;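 note: ME-180 reporter cells stimulated with EGF at its EC50 level; % is set by controls: 0 for no effect and ±100 for the full control effect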). To be noted: ME-180 (cervical carcinoma) AP-1-bla reporter, EGF-induced, beta-lactamase ratio, 5 h; at 17.2 µM (top of the series) unless noted. The gist of the method:
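First, ME-180 AP-1-bla cells were cultured overnight at 37 °C in low-serum Opti-MEM. Next, titrated compounds with EC50 EGF were incubated 5 hours. Finally, CCF4 was added for 2.5 hours and the 460/530 nm ratio recorded.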

Test [2] can be described thus: NFAT Signaling Pathway (AID 444; active = well fitted curve in either direction with a large enough effect, not every such curve was filed as active;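 note: carbachol stimulus at about its EC50 of 1 µM final; % is set by controls: 0 for no effect and ±100 for the full control effect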). As to conditions: Jurkat NFAT-bla M1, carbachol, beta-lactamase ratio, 5 h; at 17.2 µM (top of the series) unless noted. Put shortly:
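Jurkat cells with NFAT-driven β-lactamase reporter and co-expressed M1 receptor, stimulated with carbachol (final 1 uM, ~EC50), compound titration, 5 h at 37 °C. CCF4 loaded 1 h at RT; 460/530 nm ratio gave %activity and AC50.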

Test [3] has as its target Glucocorticoid receptor (Homo sapiens) (UniProt P04150). Briefly: GR-GFP Redistribution (AID 450;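 active = compounds whose dose series gives a full or clear partial fitted curve of increased nuclear translocation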; note: potency is the fitted concentration of half-maximal effect). As to conditions: U2OS GR-GFP nuclear translocation, laser cytometry, 2 h.
Test [4] has the same target. As to the kind of experiment: GR-EFC Redistribution (AID 451; calls by dose curve; note: potency is the fitted concentration of half-maximal effect). As to conditions: CHO-K1 GR-EFC translocation, beta-gal luminescence, 2 h. The gist of the method:
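CHO-K1 cells expressing nuclear EA and GR-ED fragments of b-gal; compounds titrated up to 46 uM final, 2 h at 37 C. GR nuclear translocation read as complemented b-gal luminescence after 1 h RT detection.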

The target in test [5] is 3',5'-cyclic-AMP phosphodiesterase 4B (Homo sapiens) (UniProt Q07343). Briefly: qHTS Assay for Inhibitors of PDE-IV (AID 607; active = well fitted activation curve with a large enough effect in the main read-out, with a control signal flat, not every such curve was filed as active; note: % of control where 0% means no effect). Put shortly:
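The readout is membrane depolarisation from a cAMP-sensing CNG channel, detected with a potential dye at ex 535/em 590. Cells were HEK293-derived (endogenous PDE-IV) at 1000 cells/well, titrated up to 22.9 uM final.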
In general terms: In qHTS, concentration-response curves come from the screen itself.

Test [6] addresses Guanine nucleotide-binding protein G(i) subunit alpha-1 (Homo sapiens) (UniProt P63096). Briefly: qHTS Assay for Inhibitors of RGS12 GoLoco Motif Activity (Green Fluorophore) (AID 879). Note: potency is the fitted concentration of half-maximal effect. Put shortly:
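A drop in FITC polarization marked displacement of the FITC-tagged RGS12 GoLoco peptide (10 nM) from Gαi1 (50 nM). Compounds were incubated 10 min at room temperature in Tris pH 7.5 buffer containing 150 mM NaCl, 0.1 mM GDP and 0.05% NP40; unlabeled peptide titration served as control.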

Test [7] in a line: qHTS Assay for Identification of Small Molecule Agonists for Thrombopoietin (TPO) Signaling Pathway (AID 917). Note: % is set by controls: 0 for no effect and ±100 for the full control effect. Put shortly: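 Luciferase reporter (Glycoprotein IIb promoter) in IL-3-deprived Ba/F3 cells carrying human TPO receptor; compounds co-added with 26 pM TPO, incubated 24 h, 37 C. Steadylite luminescence measured after 10 min.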
The target in test [8] is Muscarinic acetylcholine receptor M1 (Rattus norvegicus) (UniProt P08482). As to the kind of experiment: qHTS Assay for Antagonists of Acetylcholine Muscarinic M1 Receptor: Measurement of IP-One Response (AID 944). Note: nearly all actives have a fitted effect of over 75% in size. Put shortly: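 Antagonist mode with rat M1 receptor transfected into CHO cells. Compound is added first for 10 min, carbachol at its EC80 follows for 30 min, and lysis reagents then allow TR-FRET detection of accumulated IP1.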
Sequence of Muscarinic acetylcholine receptor M1 (Rattus norvegicus) (P08482 whole entry, looked up): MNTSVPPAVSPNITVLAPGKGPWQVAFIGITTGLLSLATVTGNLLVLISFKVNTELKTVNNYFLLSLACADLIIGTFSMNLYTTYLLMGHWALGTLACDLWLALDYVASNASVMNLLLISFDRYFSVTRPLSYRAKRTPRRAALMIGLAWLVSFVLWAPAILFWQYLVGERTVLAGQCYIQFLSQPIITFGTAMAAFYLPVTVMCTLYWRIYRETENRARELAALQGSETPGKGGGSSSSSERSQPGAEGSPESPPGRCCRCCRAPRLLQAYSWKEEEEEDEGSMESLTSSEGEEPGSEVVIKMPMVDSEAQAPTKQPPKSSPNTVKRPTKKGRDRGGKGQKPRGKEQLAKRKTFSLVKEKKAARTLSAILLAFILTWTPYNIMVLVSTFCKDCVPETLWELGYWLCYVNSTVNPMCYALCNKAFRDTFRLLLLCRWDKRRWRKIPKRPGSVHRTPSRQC

Test [9] deals with Pyruvate kinase (Leishmania mexicana) (UniProt Q27686). As to the kind of experiment: qHTS Validation Assay for Inhibitors of Leishmania Mexicana Pyruvate Kinase (AID 945).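 Note: 0% = DMSO only neutral control wells.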 Put shortly: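 Eight-point qHTS titrations; enzyme 0.2 nM LmPYK (E451W mutant); substrates 0.5 mM PEP, 0.1 mM ADP; 7 mM MgCl2; 1 h room temperature; PKLight luminescence normalized to neutral control.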
Sequence of Pyruvate kinase (Leishmania mexicana) (Q27686 2-499 E452W): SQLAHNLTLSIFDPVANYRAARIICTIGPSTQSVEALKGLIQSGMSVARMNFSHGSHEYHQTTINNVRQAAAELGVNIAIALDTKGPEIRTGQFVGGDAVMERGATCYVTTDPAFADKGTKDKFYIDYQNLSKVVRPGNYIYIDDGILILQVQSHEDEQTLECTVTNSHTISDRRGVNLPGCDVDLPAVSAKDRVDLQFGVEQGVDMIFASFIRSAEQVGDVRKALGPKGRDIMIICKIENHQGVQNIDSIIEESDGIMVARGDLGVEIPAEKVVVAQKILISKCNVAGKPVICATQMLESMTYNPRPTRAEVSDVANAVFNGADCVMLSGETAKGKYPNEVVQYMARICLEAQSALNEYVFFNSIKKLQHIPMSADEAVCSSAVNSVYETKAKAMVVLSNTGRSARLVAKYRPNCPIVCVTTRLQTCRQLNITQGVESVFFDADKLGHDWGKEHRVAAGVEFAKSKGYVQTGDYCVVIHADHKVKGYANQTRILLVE
Test [10] concerns the target Pyruvate kinase PKM (Homo sapiens) (UniProt P14618). Briefly: qHTS Assay for Activators of Human Muscle Pyruvate Kinase (AID 954; active = well fitted curve in the direction sought with a large enough effect, not every such curve was filed as active;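 note: 0% = uninhibited enzyme and -100% = no enzyme or full thiadiazolimine inhibition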). Put shortly: (§1)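 PKM2, human, >95% pure, 0.1 nM; PEP 0.5 mM (Km), ADP 0.1 mM; 50 mM imidazole pH 7.2, 50 mM KCl, 0.01% Tween 20, 0.05% BSA; 1 h RT; luciferase luminescence readout.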
Test [11] addresses Alpha-galactosidase (Coffea arabica) (UniProt Q42656). Briefly: Counterscreen for Glucocerebrosidase Inhibitors: qHTS Assay for Coffee Bean alpha-Galactosidase at pH 4.5 (AID 957).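 Note: plate controls were enzyme alone for no effect and no enzyme for full effect.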 Put shortly:
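Enzyme is added first (2 nM final), then compounds titrated from 0.7 nM to 77 uM, then 80 uM 4-methylumbelliferyl alpha-D-galactopyranoside; after 20 min at room temperature a pH 10 NaOH/glycine stop precedes fluorescence reading at 365/440 nm.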

Test [12] addresses alpha-glucosidase (Oryza sativa, rice) (UniProt Q653V4). Briefly: Counterscreen for Glucocerebrosidase Inhibitors: qHTS Assay for Rice alpha-Glucosidase at pH 5.0 (AID 997).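 Note: 0% = full activity with enzyme and -100% = basal without enzyme.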 Put shortly: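 Endpoint fluorogenic assay at pH 5.0: compounds (0.7 nM to 77 uM) titrated against 4 nM rice enzyme and 400 uM 4-MU-alpha-glucoside for 20 min at room temperature; NaOH/glycine stop, read ex 365/em 440 nm, Hill-fitted AC50.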

The nature of test [13]: Stat Signaling Pathway (AID 446; active = well fitted curve in either direction with a large enough effect, not every such curve was filed as active;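 note: ME-180 cervical cancer cells given 40 pM IL-6 alongside compound; SIE-controlled beta-lactamase reporter measured as 460/530 nm FRET emission ratio; % is set by controls: 0 for no effect and ±100 for the full control effect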). The gist of the method:
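Emission at 460 and 530 nm (excitation 405 nm) reports SIE-controlled beta-lactamase in ME-180 cells. Cells received compound with 40 pM IL-6 for 5 hrs at 37 C; data scaled between 300 pM IL-6 and 125 nM JAK-inhibitor controls.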

Test [14] deals with Cytochrome P450 3A4 (Homo sapiens) (UniProt P08684). Briefly: qHTS Assay for Activators of Cytochrome P450 3A4 (AID 885). Note: nearly all actives have a fitted effect of over 65% in size. The gist of the method:
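Activators are scored by enhanced luminescence from CYP3A4 conversion of luciferin-PPXE (25uM, equal to KM) to luciferin, after 60 min at RT with an NADPH-regenerating system.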

For test [15], the target named is Cytochrome P450 2D6 (Homo sapiens) (UniProt P10635). Briefly: qHTS Assay for Inhibitors and Substrates of Cytochrome P450 2D6 (AID 891).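 Note: luciferin methyl ether substrate demethylated by CYP2D6 with NADPH regeneration; % is set by controls: 0 for no effect and ±100 for the full control effect; nearly all actives have a fitted effect of over 60% in size.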 Put shortly:
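Luminescent read-out of luciferin formed by 5 nM human CYP2D6 demethylating 30 uM Luciferin-ME EGE (Km level) over 60 min at room temperature after NADPH regeneration addition. Data normalized to full inhibition by 1.43 uM quinidine.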

In test [16] the target is Cytochrome P450 2C19 (Homo sapiens) (UniProt P33261). As to the kind of experiment: qHTS Assay for Inhibitors and Substrates of Cytochrome P450 2C19 (AID 899). Note: % is set by controls: 0 for no effect and ±100 for the full control effect; nearly all actives have a fitted effect of over 60% in size. Put shortly: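 Luminescent read-out of luciferin formed from Luciferin-H EGE (10uM, equal to KM). Enzyme 5nM in 50mM KPO4; compound added, 10 min at 37C, then NADPH regenerating system for 60 min at 37C. Full inhibition defined by 57uM ketoconazole.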

The nature of test [17]: qHTS Assay for Identification of Small Molecule Antagonists for Thrombopoietin (TPO) Signaling Pathway (AID 918). Note: potency is the fitted concentration of half-maximal effect; nearly all actives have a fitted effect of over 60% in size. To be noted: TPO-dependent cell signaling reporter, antagonist mode. Put shortly: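 Inhibitors of TPO signaling are sought by stimulating IL-3-starved murine Ba/F3 cells (human TPO receptor, Glycoprotein IIb-driven luciferase) with TPO at its EC50 of 26 pM alongside compound. After 24 hrs at 37 C, reporter luminescence is measured.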

For test [18], the target named is Muscarinic acetylcholine receptor M1 (Rattus norvegicus) (UniProt P08482). Briefly: qHTS Assay for Antagonists of Acetylcholine Muscarinic M1 Receptor: Kinetic Measurement of Intracellular Calcium Response (AID 943).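 Note: Fluo-4 calcium signal as peak divided by basal fluorescence over 4 min; nearly all actives have a fitted effect of over 75% in size.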 The gist of the method: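 Antagonism is measured as inhibition of the carbachol-evoked calcium rise in CHO cells transfected with rat M1. Cells are dye-loaded, exposed to compound for 10 min, then stimulated with 100 nM carbachol (EC80).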

Test [19] has as its target Pyruvate kinase PKM (Homo sapiens) (UniProt P14618). As to the kind of experiment: qHTS Assay for Inhibitors of Human Muscle Pyruvate Kinase (AID 958). Put shortly:
as §1

The target of test [20] is Alpha-galactosidase (Coffea arabica) (UniProt Q42656). As to the kind of experiment: Counterscreen for Glucocerebrosidase Inhibitors: qHTS Assay for Coffee Bean alpha-Galactosidase at pH 5.9 (AID 998).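 Note: plate controls were uninhibited enzyme for no effect and no-enzyme basal signal for full effect.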 The gist of the method:
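Enzyme 2 nM + cpd (0.7 nM–77 uM titration) + 4-MU-alpha-Gal 80 uM, pH 5.9 citrate/Tween-20, RT 20 min, NaOH/glycine stop pH 10, fluor 365/440. Normalized to no-enzyme and full-activity controls; Hill-fit AC50.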

For test [21], the target named is Mitogen-activated protein kinase 10 (Mus musculus) (UniProt Q61831). Briefly: JNK3 AlphaScreen Assay (AID 530; active = well fitted curve in either direction with a large enough effect, not every such curve was filed as active). Put shortly:
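Activity was read by AlphaScreen after JNK3-containing HepG2 lysate (cytokine pre-activated) phosphorylated biotinylated GST-cJun with 10 uM ATP at room temperature. Phospho-Ser73 cJun antibody with Protein-A acceptor beads provided detection.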
(Bead proximity is the source of the signal in Alpha formats.)

Test [22] in a line: qHTS Assay for Identification of Small Molecule Antagonists for NFkB Signaling Pathway (AID 895; active = well fitted inhibition curve with a large enough effect in the signal ratio, with a control signal flat, not every such curve was filed as active; the % refers to the signal ratio; note: % is set by controls: 0 for no effect and ±100 for the full control effect). The gist of the method:
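ME-180 NFkB-bla cells (beta-lactamase under NFkB response element), plated overnight, treated with compound then 10 pM TNF alpha (about EC50) for 5 hrs at 37 C. LiveBLAzer FRET read at 460/530 nm emission, 405 nm excitation.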

The values that follow come from PubChem BioAssay (NCATS).

Values without a mark were called inactive. Records with an inconclusive call do not appear. Calls of active or inactive are those of the source. Unless noted, calls come from the whole dose curve; as a rule, active = well fitted curve in the direction sought with a large enough effect; inconclusive = small, poorly fitted or top-dose-only effect, or another doubt; inactive = no such curve, though single readings can be large; an effect the other way counts as inactive or inconclusive.

Sequence of Guanine nucleotide-binding protein G(i) subunit alpha-1 (Homo sapiens) (P63096 whole entry, looked up): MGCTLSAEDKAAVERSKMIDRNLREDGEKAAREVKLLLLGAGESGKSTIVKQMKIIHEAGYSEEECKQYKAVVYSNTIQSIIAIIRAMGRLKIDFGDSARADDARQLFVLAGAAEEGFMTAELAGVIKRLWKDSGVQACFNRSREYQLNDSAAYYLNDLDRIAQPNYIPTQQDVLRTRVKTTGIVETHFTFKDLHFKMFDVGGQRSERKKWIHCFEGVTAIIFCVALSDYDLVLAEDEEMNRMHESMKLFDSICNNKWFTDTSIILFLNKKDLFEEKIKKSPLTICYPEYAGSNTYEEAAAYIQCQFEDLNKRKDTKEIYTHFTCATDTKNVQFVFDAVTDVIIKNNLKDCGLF
Sequence of Pyruvate kinase PKM (Homo sapiens) (P14618 whole entry, looked up): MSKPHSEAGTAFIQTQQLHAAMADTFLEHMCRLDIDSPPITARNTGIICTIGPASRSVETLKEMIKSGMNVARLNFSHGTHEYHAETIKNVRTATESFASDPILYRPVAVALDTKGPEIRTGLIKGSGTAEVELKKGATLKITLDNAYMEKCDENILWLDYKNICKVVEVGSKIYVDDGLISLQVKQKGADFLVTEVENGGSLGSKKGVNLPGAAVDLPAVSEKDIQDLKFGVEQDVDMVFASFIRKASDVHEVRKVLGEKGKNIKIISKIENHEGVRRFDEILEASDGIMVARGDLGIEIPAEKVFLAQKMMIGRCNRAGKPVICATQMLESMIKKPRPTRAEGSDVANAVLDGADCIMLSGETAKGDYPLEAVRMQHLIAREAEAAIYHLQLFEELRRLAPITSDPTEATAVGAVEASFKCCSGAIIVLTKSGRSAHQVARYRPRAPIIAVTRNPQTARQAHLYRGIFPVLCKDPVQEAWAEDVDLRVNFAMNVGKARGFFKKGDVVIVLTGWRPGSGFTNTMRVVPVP
Sequence of Glucocorticoid receptor (Homo sapiens) (P04150 whole entry, looked up): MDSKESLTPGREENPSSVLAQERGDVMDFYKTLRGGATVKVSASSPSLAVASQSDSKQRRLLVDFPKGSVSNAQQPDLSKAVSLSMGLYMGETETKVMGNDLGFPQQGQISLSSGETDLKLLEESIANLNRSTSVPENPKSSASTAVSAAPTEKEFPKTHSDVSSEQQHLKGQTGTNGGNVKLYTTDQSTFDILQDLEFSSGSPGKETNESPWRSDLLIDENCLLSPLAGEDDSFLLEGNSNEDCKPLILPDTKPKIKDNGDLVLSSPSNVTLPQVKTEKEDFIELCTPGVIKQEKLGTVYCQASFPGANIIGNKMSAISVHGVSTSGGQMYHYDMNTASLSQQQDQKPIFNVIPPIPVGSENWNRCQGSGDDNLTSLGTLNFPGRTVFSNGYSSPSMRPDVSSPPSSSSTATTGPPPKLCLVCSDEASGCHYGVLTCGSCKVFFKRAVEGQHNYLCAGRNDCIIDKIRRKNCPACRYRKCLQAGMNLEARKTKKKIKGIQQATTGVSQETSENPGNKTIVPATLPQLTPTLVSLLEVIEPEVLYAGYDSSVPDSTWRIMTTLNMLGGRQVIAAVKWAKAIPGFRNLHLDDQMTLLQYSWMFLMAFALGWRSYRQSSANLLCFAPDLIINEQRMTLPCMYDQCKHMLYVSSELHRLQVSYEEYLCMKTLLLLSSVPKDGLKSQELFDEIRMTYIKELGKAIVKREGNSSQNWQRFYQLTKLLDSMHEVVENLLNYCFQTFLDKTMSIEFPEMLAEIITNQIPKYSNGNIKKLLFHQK
Sequence of Alpha-galactosidase (Coffea arabica) (Q42656 whole entry, looked up): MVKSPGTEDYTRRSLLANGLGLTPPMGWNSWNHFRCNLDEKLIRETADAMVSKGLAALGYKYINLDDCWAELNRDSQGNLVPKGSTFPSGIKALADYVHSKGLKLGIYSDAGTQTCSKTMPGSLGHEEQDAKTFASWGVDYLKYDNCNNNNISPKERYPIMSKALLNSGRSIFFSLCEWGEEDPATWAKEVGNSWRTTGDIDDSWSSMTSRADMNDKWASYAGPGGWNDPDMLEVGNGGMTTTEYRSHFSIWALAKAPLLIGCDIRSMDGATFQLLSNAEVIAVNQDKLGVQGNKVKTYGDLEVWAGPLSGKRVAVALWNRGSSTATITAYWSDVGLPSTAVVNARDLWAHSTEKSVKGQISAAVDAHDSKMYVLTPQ
Sequence of 3',5'-cyclic-AMP phosphodiesterase 4B (Homo sapiens) (Q07343 whole entry, looked up): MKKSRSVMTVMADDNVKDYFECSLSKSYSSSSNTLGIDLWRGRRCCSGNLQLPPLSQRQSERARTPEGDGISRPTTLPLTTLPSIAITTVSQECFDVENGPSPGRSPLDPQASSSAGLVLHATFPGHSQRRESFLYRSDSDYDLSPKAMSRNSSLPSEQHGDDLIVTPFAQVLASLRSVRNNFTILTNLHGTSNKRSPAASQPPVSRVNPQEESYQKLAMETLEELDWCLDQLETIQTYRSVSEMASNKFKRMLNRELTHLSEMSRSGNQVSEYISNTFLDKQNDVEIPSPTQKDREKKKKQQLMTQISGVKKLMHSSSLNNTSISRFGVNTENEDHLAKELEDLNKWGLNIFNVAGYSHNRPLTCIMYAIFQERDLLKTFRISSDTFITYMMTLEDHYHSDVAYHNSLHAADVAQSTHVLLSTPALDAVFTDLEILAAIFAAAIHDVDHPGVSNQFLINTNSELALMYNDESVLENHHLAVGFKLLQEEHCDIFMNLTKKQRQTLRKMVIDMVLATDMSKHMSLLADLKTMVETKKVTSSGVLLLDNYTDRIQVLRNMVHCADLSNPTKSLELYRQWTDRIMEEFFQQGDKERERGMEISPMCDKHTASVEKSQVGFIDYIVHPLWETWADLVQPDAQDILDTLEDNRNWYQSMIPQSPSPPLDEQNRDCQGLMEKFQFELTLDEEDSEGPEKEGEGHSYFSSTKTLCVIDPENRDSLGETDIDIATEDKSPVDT
Sequence of Cytochrome P450 2D6 (Homo sapiens) (P10635 whole entry, looked up): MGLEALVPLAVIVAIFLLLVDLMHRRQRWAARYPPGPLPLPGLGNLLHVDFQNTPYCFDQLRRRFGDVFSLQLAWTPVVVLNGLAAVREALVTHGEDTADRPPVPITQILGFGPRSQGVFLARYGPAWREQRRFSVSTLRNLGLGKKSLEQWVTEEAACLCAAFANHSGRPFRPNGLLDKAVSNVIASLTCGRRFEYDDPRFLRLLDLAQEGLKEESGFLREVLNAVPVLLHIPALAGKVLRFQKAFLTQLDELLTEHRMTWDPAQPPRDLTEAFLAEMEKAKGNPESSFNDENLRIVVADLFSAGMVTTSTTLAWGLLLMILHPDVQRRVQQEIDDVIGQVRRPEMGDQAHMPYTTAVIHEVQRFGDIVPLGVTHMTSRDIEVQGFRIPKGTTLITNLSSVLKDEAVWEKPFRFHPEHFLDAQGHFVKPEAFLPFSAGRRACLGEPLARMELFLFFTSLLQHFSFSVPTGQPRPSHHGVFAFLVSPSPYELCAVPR
Sequence of Cytochrome P450 3A4 (Homo sapiens) (P08684 whole entry, looked up): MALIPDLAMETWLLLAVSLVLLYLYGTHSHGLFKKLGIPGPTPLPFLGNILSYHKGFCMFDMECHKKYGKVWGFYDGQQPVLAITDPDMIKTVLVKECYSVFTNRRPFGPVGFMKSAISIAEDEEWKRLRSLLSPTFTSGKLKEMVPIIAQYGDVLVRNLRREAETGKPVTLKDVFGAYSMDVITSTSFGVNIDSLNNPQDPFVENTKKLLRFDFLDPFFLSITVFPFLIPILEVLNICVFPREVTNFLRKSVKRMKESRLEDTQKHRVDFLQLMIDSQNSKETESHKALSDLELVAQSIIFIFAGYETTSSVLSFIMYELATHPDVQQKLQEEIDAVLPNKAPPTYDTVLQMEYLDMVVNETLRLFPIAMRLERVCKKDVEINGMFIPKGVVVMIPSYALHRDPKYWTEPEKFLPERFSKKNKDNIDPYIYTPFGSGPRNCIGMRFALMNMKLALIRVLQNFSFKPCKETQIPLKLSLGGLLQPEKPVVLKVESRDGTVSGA

As to `C[C@@H](Cc1ccc2c(c1)OC(C(=O)O)(C(=O)O)O2)NC[C@H](O)c1cccc(Cl)c1`, the figures for the activity change, negative = inhibition in test [1] and in test [2] were -9.81% [at 38 µM] and 14.6% [at 38 µM], respectively. The Potency in test [3] and in [4] was more than 46 µM in each case. Also, the compound was classed as inactive in [5], in test [7], in test [10], in test [11] and in test [12]. For the same compound, the Potency result in [6], in [8] and in [9] was “inactive” each time.

Consider `C=CCN1CC[C@@]23CCCC[C@@H]2[C@@H]1Cc1ccc(O)cc13`, for which the results for the activity change, negative = inhibition in [1] and in [2] were -10.4% [at 38 µM] and -24.3% [at 38 µM], respectively. The Potency in [3] and in test [4] was more than 46 µM in each case. For the same compound, the Potency result in [6], in test [8] and in test [9] was “inactive” in each case. The compound was classed as inactive in test [7], in [10], in test [11] and in test [12].

Consider `CCCCCCn1c(O)c(C=NC2CCN(Cc3ccccc3)CC2)c(=O)[nH]c1=O`, for which the activity change, negative = inhibition in test [1] is -7.92%. Moreover, the result in [13] was inactive. Further, the Potency in test [3] is more than 20.6 µM.

On to `N[C@@H](Cc1cc(O)c(O)cc1O)C(=O)O`, for which the activity change, negative = inhibition in test [1] is -19.5% [at 38 µM]; in test [2], 3.11% [at 38 µM]. Besides, the Potency was more than 46 µM in test [4], 15.8 µM (active) in [6] and 12.6 µM (active) in [17]. The compound was classed as inactive in [5], in test [11], in [12] and in [20]. The Potency entry in test [14], in test [15], in test [16], in test [18], in [8] and in test [9] was “inactive” in each case. Besides, in [19], the Potency result is “inactive”.

Take `COc1cc2[nH]c(=O)n(-c3cccc(Cl)c3)c(=O)c2cc1OC`: the values for the activity change, negative = inhibition in test [1] and in test [2] were 9.62% and 13.7%, respectively. Also, in [3], the Potency is more than 20.6 µM.

Consider `CC[C@H](CO)NC(=O)[C@@H]1C=C2c3cccc4c3c(cn4C)C[C@@H]2N(C)C1`, for which the activity change, negative = inhibition in [1] was -3.22% [at 38 µM]; in [2], -10.9% [at 38 µM]. Also, the result in test [21], in [7], in [10], in [11], in test [12] and in [20] was inactive. Besides, the Potency entry in test [22] and in [9] was “inactive” each time.
